The record followed here is PubChem BioAssay (NCI).

“And” between values parts separate entries of the source, which are not always exact repeats. Equal entries are not always repeated. This is part of a sample that, as a whole, favours compounds with a hit. Of some 83,000 tested, about 20% had one in any assay.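 The endpoint reported here, percent growth, reads 100 for growth as untreated, 0 for no net growth and -100 for all cells dead.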 The source made the active and inactive calls.

Test systems include SK-MEL-2 melanoma; EKVX NSCLC; SN12C renal; TK-10 renal; ACHN renal; CAKI-1 renal; A498 renal; CCRF-CEM leukemia; MOLT-4 leukemia.
Common to all, as to assay: NCI-60 one-dose screen, 48 h (100 = growth as untreated, 0 = no growth, -100 = all killed)
For another assay, the system named is UO-31 renal. On the procedure: Growth inhibition of the UO-31 human tumor cell line is measured as a screen for anti-cancer activity. Cells are grown in 96 well plates and exposed to the test compound for 48 hours. Compounds are tested at a single concentration, which is 10^-5 M for most compounds. The reported endpoint is percent growth (GI% or GIPRCNT), where numbers from 0 - 100% represent growth inhibition, and numbers from -100% - 0 represent cell death. For example, a value of 40 represents 60% growth inhibition. A value of 0 means no net growth occurred over the course of the experiment. A value of -40 indicates 40% of cells at the beginning of the experiment died by the end of the experiment. A value of -100 means all cells are dead at the end of the experiment.
NCI-60 Human Tumor Cell Lines Screen was performed using the standard one-dose NCI protocol, which is described in more detail at https://dtp.cancer.gov/discovery_development/nci-60/default.htm.
Compounds with GIPRCNT values below 10 were considered active. Activity score was based on GIPRCNT using the following formula: […]
Score is 0 for GIPRCNT values of 100 or above, 50 for GIPRCNT values of 0, and 100 for GIPRCNT values of -100.

On to `COc1ccc2sc3cccc(NCCN(C)C)c3c(=O)c2c1`, for which the growth in the assay on SK-MEL-2 melanoma (10 µM) was 77.3% (inactive) and 70.7% (inactive); in the assay on EKVX NSCLC (10 µM) it was 26.2% (inactive); with SN12C renal (10 µM), 45.1% (inactive) and 9.54% (active); in the assay with UO-31 renal (10 µM) it was 17.4% (inactive) and -2.55% (active); in the assay with TK-10 renal (10 µM) it was 36.1% (inactive) and 32.2% (inactive); in the assay with ACHN renal (10 µM) it was 21.3% (inactive) and -28.3% (active). In addition, the growth is 23.8% (inactive) and -29.8% (active) in the assay with CAKI-1 renal (10 µM); 77.8% (inactive) and 5.39% (active) in the assay with A498 renal (10 µM); 21.3% (inactive) in the assay on CCRF-CEM leukemia (10 µM); 8.84% (active) and -15.2% (active) in the assay with MOLT-4 leukemia (10 µM).

Turning to `CN(Cc1cnc2nc(N)nc(N)c2n1)c1ccc(C(=O)N[C@@H](CCC(=O)O)C(=O)O)cc1`, the growth was 93.1% (inactive) with SK-MEL-2 melanoma (2.5 µM); 83.2% (inactive) with SK-MEL-2 melanoma (10 µM); 41.5% (inactive) in the assay with EKVX NSCLC (2.5 µM); 47% (inactive) with EKVX NSCLC (10 µM); 33.3% (inactive) with SN12C renal (2.5 µM); 26.9% (inactive) in the assay on SN12C renal (10 µM). Moreover, the growth was 37.8% (inactive) in the assay with UO-31 renal (2.5 µM); 32.3% (inactive) in the assay with UO-31 renal (10 µM); 66.9% (inactive) in the assay on TK-10 renal (2.5 µM); 67.7% (inactive) with TK-10 renal (10 µM); 24.9% (inactive) with ACHN renal (2.5 µM); 29.4% (inactive) in the assay with ACHN renal (10 µM). Besides, the growth in the assay on CAKI-1 renal (2.5 µM) was 19.2% (inactive); in the assay with CAKI-1 renal (10 µM) it was 15.5% (inactive); in the assay with A498 renal (2.5 µM), -11.8% (active); in the assay on CCRF-CEM leukemia (2.5 µM), 12.9% (inactive); with CCRF-CEM leukemia (10 µM), 18.8% (inactive); in the assay on MOLT-4 leukemia (2.5 µM), 14.7% (inactive). In addition, the growth in the assay with MOLT-4 leukemia (10 µM) was 10.9% (inactive).

As to `CC/C(=C(\c1ccccc1)c1ccc(OCCN(C)C)cc1)c1ccccc1`, the growth in the assay on SK-MEL-2 melanoma (10 µM) was 68.5% (inactive); with SK-MEL-2 melanoma (12.5 µM), -50% (active); in the assay with EKVX NSCLC (10 µM) it was 60% (inactive); with EKVX NSCLC (12.5 µM), 36.5% (inactive); in the assay on SN12C renal (10 µM) it was 47.7% (inactive); in the assay with SN12C renal (12.5 µM), 37.1% (inactive). The growth in the assay with UO-31 renal (10 µM) was 40.3% (inactive); with UO-31 renal (12.5 µM) it was -62.4% (active); in the assay on TK-10 renal (10 µM), 51.9% (inactive); with TK-10 renal (12.5 µM) it was 56.2% (inactive); in the assay with ACHN renal (10 µM) it was 60.6% (inactive); in the assay on ACHN renal (12.5 µM) it was 25.9% (inactive). Also, the growth with CAKI-1 renal (10 µM) is 29.1% (inactive); in the assay on CAKI-1 renal (12.5 µM), 9.74% (active); with A498 renal (10 µM), 64.1% (inactive); in the assay with A498 renal (12.5 µM), -6.6% (active); with CCRF-CEM leukemia (10 µM), 34.6% (inactive); in the assay with CCRF-CEM leukemia (12.5 µM), -14.1% (active). Moreover, the growth is 33.3% (inactive) with MOLT-4 leukemia (10 µM) and -10.8% (active) in the assay on MOLT-4 leukemia (12.5 µM).

As for `CC[C@@]1(O)C(=O)OCc2c1cc1n(c2=O)Cc2cc3c(CN(C)C)c(O)ccc3nc2-1`, the growth in the assay with SK-MEL-2 melanoma (10 µM) is -36.9% (active) and -18.1% (active); with EKVX NSCLC (10 µM) it was 9.24% (active) and 18.9% (inactive); in the assay with SN12C renal (10 µM), 13.6% (inactive) and 14.3% (inactive); in the assay on UO-31 renal (10 µM), -45.7% (active) and -74.6% (active); with TK-10 renal (10 µM) it was 2.54% (active) and -4.42% (active); in the assay with ACHN renal (10 µM), -40% (active) and -40.5% (active). Besides, the growth is -35% (active) and -16.2% (active) in the assay on CAKI-1 renal (10 µM); -50.8% (active) and -69.4% (active) in the assay with A498 renal (10 µM); -28.7% (active) in the assay with CCRF-CEM leukemia (10 µM); -3.69% (active) and -19.2% (active) in the assay on MOLT-4 leukemia (10 µM).
